Source: PubChem (several laboratories)
Most compounds without a hit are left out; they make up all but 4.4% or so of the library.
TIM10 inh = growth inhibitors of isogenic TIM10 control yeast, primary screen, counter-screen for tim10-1 yeast inhibitor project, luminescence, uHTS; AID 463195, 2010; S. cerevisiae TIM10 strain growth, BacTiter-Glo luminescence, 24 h; inhibition, % at 10 µM; 330,000 compounds, 1.4% hits;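 active = inhibition of 40% or more at the single tested concentration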;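 also: wild-type TIM10 isogenic control strain grown at permissive 25 °C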
tim10-1 inh = growth inhibitors of tim10-1 mutant yeast, primary screen, luminescence, uHTS; 330,000 compounds, 2.2% hits; S. cerevisiae tim10-1 ts strain growth, BacTiter-Glo, 24 h; inhibition, % at 20 µM;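 active = inhibition of at least 40%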;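 also: mutant grown at 25 °C; 0% = DMSO wells with yeast and 100% = wells holding no yeast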
tim23-1 inh = growth inhibitors of tim23-1 mutant yeast, primary screen, luminescence, uHTS | S. cerevisiae tim23-1 growth, BacTiter-Glo luminescence, 24 h | 330,000 compounds, 1.3% hits | inhibition, % at 20 µM;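 active = growth inhibition of the mutant yeast at or above 50%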;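 also: temperature-sensitive mutant grown at 25 °C; plate controls were DMSO-treated mutant yeast for no effect and medium wells lacking yeast for full effect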
SKKanGAS inh = S. pyogenes SKKanGAS growth inhibitors in kanamycin, primary screen, streptokinase expression inhibitor project, SKKanGAS strain, BacTiter-Glo luminescence; inhibition, % at 7.5 µM; 6 h; 300,000 compounds, 1.3% hits;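 active = mean replicate score, as percent of positive control median, at least 50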;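 also: strain carries kanamycin resistance gene driven by streptokinase promoter and grows in 40 µg/ml kanamycin; loss of luminescence reflects streptokinase promoter inhibition or plain growth inhibition; 0% = median of DMSO wells and 100% = positive control at its reference dose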
PfHsp90 set2 = growth inhibition of PfHsp90-expressing yeast, primary screen, antimalarial PfHsp90 inhibitor project, S. cerevisiae, BacTiter-Glo luminescence, single point, set 2 | BacTiter-Glo ATP, 48 h; yeast lacking PDR1 and PDR3 efflux regulators | inhibition, % at 9.4 µM | 310,000 compounds, 0.32% hits;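 active = every replicate shows inhibition above about 80%, whatever the replicate mean, limit read from the data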;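 also: 0% = DMSO neutral controls and 100% = 20 µM radicicol positive controls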
tim23-1 conf = tim23-1 mutant yeast growth inhibitors, confirmation, luminescence, single concentration; shares compounds with tim23-1 inh; S. cerevisiae tim23-1 growth, BacTiter-Glo luminescence, 24 h; inhibition, % at 20 µM; 4,400 compounds, 83% hits;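 active = inhibition above about 39% in either of two replicate wells at 20 µM, limit read from the data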;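 also: temperature-sensitive tim23-1 mutant grown at 25 °C; 0% = DMSO wells with yeast and 100% = medium wells without yeast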
Numbers without * were called inactive; ? = inconclusive; · = not tested or not shown.

SMILES	TIM10 inh	tim10-1 inh	tim23-1 inh	SKKanGAS inh	PfHsp90 set2	tim23-1 conf
CCCOc1ccc2ccccc2c1/C=C1\SC(=O)NC1=O	8	20	55*	32	105*	51*
Cc1cccc(C)c1Nc1nnc(SCC(=O)c2ccc(Br)s2)s1	36	39	52*	16	-10	61*
O=C(NC(=S)NC1CCCC1)c1ccccc1	9	29	58*	-3	-21	46*
Cc1cc(C(=O)Nc2ccc([N+](=O)[O-])cn2)cs1	8	16	24	17	-2	·
CC(C)(C)c1nnc(N/N=C/c2ccccc2O)n(N)c1=O	37	34	62*	24	-22	47*
Cc1cc(C)c(NC(=O)CC(=O)c2ccccc2)c(Cl)c1	4	29	27	1	-2	·
COc1ccc(C(CNC(=O)CCNS(=O)(=O)c2ccc(Br)cc2)N2CCOCC2)cc1 (stereo unspecified)	·	·	·	·	9	·
Oc1ccc2ccccc2c1C=NCc1ccccc1	8	4	65*	5	29	60*
CCOC(=O)C1=CN(Cc2ccco2)S(=O)(=O)N(C)C1c1ccc2ccccc2c1 (stereo unspecified)	7	19	45	·	6	·
Cc1nc2ccc(NC(=O)c3cccs3)cc2c(=O)n1Cc1ccc(Cl)cc1	33	33	62*	9	15	46*
COc1ccc(S(=O)(=O)N2CCN(Cc3cccc(OC)c3)CC2)cc1	21	25	55*	1	10	43*
O=C(Cn1ncc2c1-c1ccccc1OC2)Nc1nc2ccccc2s1	27	12	62*	-3	-4	57*
CN(C)C(CNC(=O)CSc1nc2ccccc2c(=O)n1Cc1ccco1)c1ccccc1 (stereo unspecified)	16	16	14	-2	5	·
CC(Sc1n[nH]c(-c2cccs2)n1)C(=O)N1CCCC1 (stereo unspecified)	-180	-175	-32	·	0	·
CC(C)Cc1nc(N2CCN(C(=O)C(C)C)CC2)c(C#N)c2c1CCC2	12	19	31	-3	5	·
CCOC(=O)c1sc(NC(=O)c2cccc(S(=O)(=O)N3CCN(C)CC3)c2)cc1C	16	6	-3	2	10	·
Cc1cccc(-c2cc3nc4c(c(N5CCOCC5)n3n2)CCCC4)c1	14	11	58*	32	20	47*
CCN(CC)CCN1C(=O)C(=O)/C(=C(/O)c2ccc(S(=O)(=O)N3CCOCC3)cc2)C1c1ccc(C(C)C)cc1 (stereo unspecified)	-2	5	7	0	6	·
O=[N+]([O-])c1cc(-c2ccn[nH]2)ccc1Cl	11	17	12	3	-10	·
CCOc1c2ccoc2nc2c(OC)c(OC)ccc12	34	27	61*	-1	31	65*
O=C(CN(Cc1ccccc1)C(=O)CCl)c1cccc(Br)c1	17	32	57*	·	-23	45*
Cc1nc2ccc(NS(=O)(=O)c3ccc(Br)cc3)cc2s1	17	10	51*	·	18	34
COc1cc(NC(=S)Nc2ccccn2)cc(OC)c1	27	15	51*	-2	13	18
O=C(Cn1ncc(Cl)c(Cl)c1=O)c1ccc2c(c1)OCCO2	-27	-34	58*	·	-3	31
COC(=O)C(C)N(C(=O)c1cccc(Cl)c1)c1c(C)cccc1C (stereo unspecified)	30	35	35	0	4	·
SMILES	TIM10 inh	tim10-1 inh	tim23-1 inh	SKKanGAS inh	PfHsp90 set2	tim23-1 conf
COc1cccc(C(=O)c2c(-c3ccccc3)ncc3cc(OC)c(OC)cc23)c1	-13	21	54*	·	-4	33
Oc1cccc(-c2nc3ccccc3s2)c1	29	34	47	-11	-21	·
CCOc1ccccc1C(=O)Oc1ccc2ccc(=O)oc2c1	32	5	68*	0	9	47*
CC(C)(C)N1C(=O)c2ccc(C(=O)Nc3nccs3)cc2C1=O	8	5	58*	-4	-2	59*
O=C(NC1CCCCC1)c1c(O)nc2sccn2c1=O	5	15	67*	-1	·	47*
O=C(Cn1c(=O)n(-c2cccc(C(F)(F)F)c2)c(=O)c2sccc21)NCC1CCCO1 (stereo unspecified)	0	9	3	-2	-16	·
CC(C)CC(=O)NC(c1cccs1)c1ccc2cccnc2c1O (stereo unspecified)	-43	33	52*	?	104*	65*
COc1ccc(C2CC(c3ccc(C(F)(F)F)cc3)=NN2c2ccc(S(N)(=O)=O)cc2)cc1 (stereo unspecified)	30	32	51*	·	-27	14
O=C(Nc1ccc(F)c(Cl)c1)c1ccccc1	34	14	64*	·	6	67*
O=[N+]([O-])c1ccc(C(O)C(CO)NC(=S)Nc2ccccc2)cc1 (stereo unspecified)	2	-10	6	21	-10	·
COc1ccc(OC)c(-c2csc(NC(=O)Cc3ccccc3F)n2)c1	13	15	51*	0	-31	46*
COc1cc(/C=C/c2ccc3cccc(O)c3n2)ccc1O	36	33	52*	88*	-17	66*
CN(Cc1ccccc1)C(=O)CN1CCN(S(=O)(=O)c2ccc(Cl)c(Cl)c2)CC1	16	19	52*	·	21	33
CCn1nc(C(=O)OCC(=O)N(CCC#N)c2ccccc2)c2ccccc2c1=O	2	10	14	·	-21	·
O=C(CCl)N1c2ccccc2SCC1c1ccccc1 (stereo unspecified)	29	0	54*	-4	-4	51*
Cc1ccc(S(=O)(=O)N[C@@H](Cc2ccccc2)C(=O)CCl)cc1	34	39	69*	·	-44	48*
CCCCS/C(N)=N/N=C/c1ccccc1O	24	37	58*	13	25	66*
Cc1ccc(CNC(=O)c2nn(C)c(C)c2[N+](=O)[O-])cc1	-4	2	11	-11	34	·
NC(=O)N/N=C/c1ccc(-c2cccc(C(F)(F)F)c2)o1	19	1	2	-25	16	·
O=C(/C=C/c1ccco1)NC(=S)Nc1ccccc1	5	21	54*	2	-14	29
CCOc1ccc(OCCC(=O)OCC(=O)N2CCN(S(=O)(=O)c3ccc(Cl)cc3)CC2)cc1	22	36	30	-14	17	·
Cc1cccc(C(=O)NC(=S)Nc2ccccc2C(F)(F)F)c1	22	30	51*	1	-31	38*
Cc1ccc(-c2nc(Nc3ccc(O)cc3)c3ccccc3n2)cc1	27	14	74*	3	-11	44*
